The results in this text go back to PubChem BioAssay (NCATS).

The structures appear in SMILES notation. Records with an inconclusive call do not appear. Activity calls are given as the source filed them. Unless noted, the call rests on the fitted dose curve; in most records, active means well fitted curve in the direction sought with a large enough effect; inconclusive means small, poorly fitted or top-dose-only effect, or another doubt; inactive means no such curve, though single readings can be large; an effect the other way counts as inactive or inconclusive.

In assay [1] the target is Lysosomal acid glucosylceramidase (Homo sapiens) (UniProt P04062). The assay is described as follows: Glucocerebrosidase-p2 (AID 348; in the data active means potency below about 10 µM; further: potency means the concentration at half of the fitted maximal effect). Particulars: purified GBA, blue fluorogenic substrate, 40 min. Summed up:
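Normal human glucocerebrosidase (0.2 nM) with blue fluorogenic substrate (80 uM final) in citrate/phosphate pH 5.9 with 10mM sodium taurocholate, 0.01% tween-20; 40 min RT, NaOH/glycine stop; fluorescence Ex 365/Em 440; AC50 from a titration from 0.6 nM upwards.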

Assay [2] is described as follows: AP1 Signaling Pathway (AID 357; active means well fitted curve in either direction with a large enough effect, not every such curve was filed as active;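 further: ME-180 reporter cells stimulated with EGF at its EC50 level; on the % scale 0 is the no-effect control and ±100 the full control effect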). Particulars: ME-180 AP-1-bla reporter, EGF-induced, beta-lactamase ratio, 5 h; at 7.69 µM (top of the series) unless noted. An outline of the steps:
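A ratiometric CCF4 readout (405 nm excitation; 460 and 530 nm emission) quantified AP-1-driven beta-lactamase in ME-180 cells after 5 h with compound and EC50 EGF; AC50 values were derived for activators and inhibitors.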

For assay [3], the target named is Cytochrome P450 1A2 (Homo sapiens) (UniProt P05177). The assay is described as follows: p450-cyp1a2 (AID 410; calls by dose curve; further: potency means the concentration at half of the fitted maximal effect). The note with it: recombinant CYP1A2, luciferin-ME demethylation, luminescence; series mostly up to 57 µM. Summed up:
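20nM CYP1A2, 100uM Luciferin-ME (=Km), 100mM KPO4; cpd 10 min RT; +NADPH regen, 60 min RT; stop/detect 20 min; luminescence. Normalized to furafylline 57 uM = full inhibition.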

The nature of assay [4]: NFAT Signaling Pathway (AID 444; active means well fitted curve in either direction with a large enough effect, not every such curve was filed as active;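 further: carbachol stimulus at about its EC50 of 1 µM final; on the % scale 0 is the no-effect control and ±100 the full control effect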). Particulars: Jurkat NFAT-bla M1, carbachol, beta-lactamase ratio, 5 h; at 7.69 µM (top of the series) unless noted. Summed up:
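Jurkat cells with NFAT-driven β-lactamase reporter and co-expressed M1 receptor, stimulated with carbachol (final 1 uM, ~EC50), compound titration, 5 h at 37 °C. CCF4 loaded 1 h at RT; 460/530 nm ratio gave %activity and AC50.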

The nature of assay [5]: Stat Signaling Pathway (AID 446; active means well fitted curve in either direction with a large enough effect, not every such curve was filed as active;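 further: ME-180 cervical cancer cells given 40 pM IL-6 alongside compound; SIE-controlled beta-lactamase reporter measured as 460/530 nm FRET emission ratio; on the % scale 0 is the no-effect control and ±100 the full control effect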). Particulars: ME-180 (cervical carcinoma) SIE beta-lactamase reporter, IL-6 stimulated, 5 h; at 7.69 µM (top of the series) unless noted. Summed up:
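Emission at 460 and 530 nm (excitation 405 nm) reports SIE-controlled beta-lactamase in ME-180 cells. Cells received compound with 40 pM IL-6 for 5 hrs at 37 C; data scaled between 300 pM IL-6 and 125 nM JAK-inhibitor controls.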

Assay [6] concerns the target Glucocorticoid receptor (Homo sapiens) (UniProt P04150). Nature of the assay: GR-GFP Redistribution (AID 450;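 active means compounds whose dose series gives a full or clear partial fitted curve of increased nuclear translocation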; further: potency means the concentration at half of the fitted maximal effect). Particulars: U2OS GR-GFP nuclear translocation, laser cytometry, 2 h.
The target is the same in assay [7]. The assay is described as follows: GR-EFC Redistribution (AID 451; calls by dose curve; further: potency means the concentration at half of the fitted maximal effect). Particulars: CHO-K1 GR-EFC translocation, beta-gal luminescence, 2 h. Summed up: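 CHO-K1 cells expressing nuclear EA and GR-ED fragments of b-gal; compounds titrated up to 46 uM final, 2 h at 37 C. GR nuclear translocation read as complemented b-gal luminescence after 1 h RT detection.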
The target of assay [8] is Mitogen-activated protein kinase 10 (Mus musculus) (UniProt Q61831). The assay is described as follows: JNK3 AlphaScreen Assay (AID 530; active means well fitted curve in either direction with a large enough effect, not every such curve was filed as active;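 further: kinase came from lysate of stimulated human HepG2 cells; signal reports phosphorylation of biotinylated GST-cJun 1-79 at Ser73 with 10 µM ATP; on the % scale 0 is the no-effect control and ±100 the full control effect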). Particulars: JNK3 lysate, c-Jun phosphorylation; series mostly up to 57.1 µM. Summed up: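 HepG2 lysate (IL-1b/TNFa pre-activated) + biotin-GST-cJun 1-79 + anti-pSer73 cJun; cpd titration, 15 min RT; ATP 10 uM start; Tris pH 7.6, MgCl2, DTT, vanadate; beads in EDTA buffer; AlphaScreen.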
A general note: Alpha assays give light when donor and acceptor beads are brought close together.

Assay [9] addresses 3',5'-cyclic-AMP phosphodiesterase 4B (Homo sapiens) (UniProt Q07343). Nature of the assay: qHTS Assay for Inhibitors of PDE-IV (AID 607; active means well fitted activation curve with a large enough effect in the main read-out, with a control signal flat, not every such curve was filed as active; further: % of control where 0% means no effect). Particulars: HEK293 ACTOne CNG channel cells, membrane potential fluorescence; series mostly up to 22.9 µM. Summed up:
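The readout is membrane depolarisation from a cAMP-sensing CNG channel, detected with a potential dye at ex 535/em 590. Cells were HEK293-derived (endogenous PDE-IV) at 1000 cells/well, titrated up to 22.9 uM final.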

Assay [10] is described as follows: qHTS Assay for Lipid Storage Modulators (AID 1519; calls by dose curve; further: potency means the concentration at half of the fitted maximal effect). Particulars: Drosophila S3 cells, BODIPY lipid droplet/cell ratio, laser cytometry, cells loaded with oleic acid; for activity change, negative = inhibition: at 57.5 µM (top of the series). Summed up:
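Cells seeded at 5,000 per well were treated with compounds over a concentration series and loaded with oleic acid (400 uM, as added). Lipid droplet fluorescence (488 nm excitation, 500-530 nm channel) was read by laser-scanning cytometry and normalized to 20 uM Triacsin C.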

The target of assay [11] is Dual specificity protein kinase CLK4 (Homo sapiens) (UniProt Q9HAZ1). Nature of the assay: qHTS Assay for Inhibitors of CDC-like Kinase 4 (Kinase-Glo Assay) (AID 1770). Further: on the % scale 0 is the no-effect control and ±100 the full control effect; nearly all actives have a fitted effect of over 65% in size. Particulars: recombinant Clk4, Kinase-Glo ATP depletion luminescence; series mostly up to 66.7 µM. An outline of the steps:
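25 nM Clk4 with 100 uM RS repeat peptide and 1 uM ATP (final) in Tris pH7.5, 10 mM MgCl2, 4.5 h at room temperature. Remaining ATP measured by Kinase-Glo luciferase luminescence.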
(In qHTS, concentration-response curves come from the screen itself.)

Assay [12] addresses Ubiquitin carboxyl-terminal hydrolase 1 (Homo sapiens) (UniProt O94782). The assay is described as follows: Inhibitors of USP1/UAF1: Pilot qHTS (AID 504865).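 Further: rhodamine fluorescence freed from ubiquitin-rhodamine substrate followed over time; top concentration of the series differs between compounds; on the % scale 0 is the no-effect control and ±100 the full control effect; nearly all actives have a fitted effect of over 35% in size.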 Particulars: purified USP1/UAF1, Ub-rhodamine cleavage fluorescence; series mostly up to 54.9 µM. An outline of the steps:
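USP1/UAF1 complex at 1 nM preincubated 15 min at room temperature with compound, then Ub-Rho substrate added at 150 nM final. Fluorescence (480/540 nm) read kinetically in 50 mM HEPES pH 7.8, 0.5 mM EDTA, 1 mM TCEP, 0.1 mg/ml BSA, 0.01% Tween-20.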

For assay [13], the target named is Cytochrome P450 3A4 (Homo sapiens) (UniProt P08684). The assay is described as follows: qHTS Assay for Activators of Cytochrome P450 3A4 (AID 885). Further: nearly all actives have a fitted effect of over 65% in size. Particulars: recombinant CYP3A4, Luciferin-PPXE luminescence, 60 min; series mostly up to 57.1 µM. Summed up:
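Activators are scored by enhanced luminescence from CYP3A4 conversion of luciferin-PPXE (25uM, equal to KM) to luciferin, after 60 min at RT with an NADPH-regenerating system.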

Assay [14] addresses Rap guanine nucleotide exchange factor 3 (Homo sapiens) (UniProt O95398). The assay is described as follows: Confirmatory qHTS for agonist of cAMP-regulated guanine nucleotide exchange factor 3 (EPAC1) (AID 1645881).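 Further: EPAC1 catalysed release of BODIPY-GDP from Rap1B seen as fluorescence loss; 100% = effect of cAMP agonist control; nearly all actives have a fitted effect of over 75% in size.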 The note with it: EPAC1 Rap1B BODIPY-GDP exchange fluorescence; series mostly up to 154 µM.
The target in assay [15] is Rap guanine nucleotide exchange factor 4 (Homo sapiens) (UniProt Q8WZA2). The assay is described as follows: Confirmatory qHTS for agonist of cAMP-regulated guanine nucleotide exchange factor 4 (EPAC2) (AID 1645884).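 Further: nucleotide exchange releases bodipy-GDP from Rap1 and this lowers its fluorescence; on the % scale 0 is the no-effect control and ±100 the full control effect; nearly all actives have a fitted effect of over 65% in size.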 The note with it: EPAC2 GEF activity, Rap1B-BODIPY-GDP fluorescence; series mostly up to 154 µM.
For assay [16] the target is unchanged. Nature of the assay: Confirmatory qHTS for antagonist of cAMP-regulated guanine nucleotide exchange factor 4 (EPAC2) (AID 1645885). Further: potency means the concentration at half of the fitted maximal effect; nearly all actives have a fitted effect of over 25% in size. Particulars: EPAC2 Rap1B-BODIPY-GDP exchange fluorescence, biochemical; series mostly up to 114 µM.
Assay [17] can be described thus: Confirmation and Secondary Assay for Modulators of Hemoglobin Beta Chain Splicing at IVS2 654 locus (AID 910).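 Further: HeLa cells stably carrying EGFP split by mutant beta-globin IVS2-654 intron; % of control where 0% means no effect.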 Particulars: HeLa EGFP-654 splicing reporter, GFP fluorescence, 48 h; series mostly up to 38.3 µM. An outline of the steps:
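HeLa cells stably expressing EGFP interrupted by β-globin IVS2-654 intron, seeded overnight in Opti-MEM/2% FCS, then treated 2 days at 37 °C. Restored splicing read as total peak GFP intensity per well by laser scanning cytometry (488 nm excitation, 500–520 nm emission); 500 nM antisense PNA as control.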

Assay [18] can be described thus: Confirmation and Secondary Assay for Modulators of Hemoglobin Beta Chain Splicing at IVS2 705 locus (AID 930).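 Further: HeLa cells stably expressing the EGFP-705 splicing reporter; GFP fluorescence per well restored by corrected splicing of the IVS2-705 intron in EGFP; % of control where 0% means no effect.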 The note with it: HeLa EGFP-705 splicing reporter, GFP fluorescence, 48 h; series mostly up to 38.3 µM. An outline of the steps:
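Secondary splice-site specificity test uses HeLa expressing CMV-driven EGFP interrupted by IVS2-705; cells were treated 2 days at 37C with 500 nM antisense PNA as positive control.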

For assay [19], the target named is Cytochrome P450 3A4 (Homo sapiens) (UniProt P08684). The assay is described as follows: qHTS Assay for Inhibitors and Substrates of Cytochrome P450 3A4 (AID 884). Further: potency means the concentration at half of the fitted maximal effect; nearly all actives have a fitted effect of over 50% in size. Particulars: recombinant CYP3A4, Luciferin-PPXE luminescence; series mostly up to 57.1 µM. Summed up:
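Luminescent readout of luciferin produced by CYP3A4 (20 nM) dealkylation of Luciferin-PPXE, 25 uM (its KM). NADPH-driven reaction ran 60 min at RT after 10 min compound preincubation; data scaled to 57 uM ketoconazole as 100% inhibition.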

Setting [20] is: measured here: cell count channel max response.
[21] abbreviates: measured here: lipid channel max response.

Chain of Cytochrome P450 3A4 (Homo sapiens) (P08684 whole entry, looked up): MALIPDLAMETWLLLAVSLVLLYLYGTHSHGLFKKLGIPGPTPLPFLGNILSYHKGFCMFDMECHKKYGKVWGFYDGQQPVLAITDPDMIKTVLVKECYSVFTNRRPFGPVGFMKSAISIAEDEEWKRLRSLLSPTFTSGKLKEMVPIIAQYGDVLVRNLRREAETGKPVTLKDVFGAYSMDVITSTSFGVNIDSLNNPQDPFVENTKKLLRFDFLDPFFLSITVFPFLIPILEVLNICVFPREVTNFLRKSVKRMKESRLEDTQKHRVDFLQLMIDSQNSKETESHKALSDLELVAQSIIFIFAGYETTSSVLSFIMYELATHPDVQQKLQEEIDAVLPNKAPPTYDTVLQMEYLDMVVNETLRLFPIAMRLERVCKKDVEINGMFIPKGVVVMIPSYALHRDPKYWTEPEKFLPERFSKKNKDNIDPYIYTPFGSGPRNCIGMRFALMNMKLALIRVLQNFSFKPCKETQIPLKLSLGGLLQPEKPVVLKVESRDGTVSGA
Chain of Rap guanine nucleotide exchange factor 3 (Homo sapiens) (O95398 whole entry, looked up): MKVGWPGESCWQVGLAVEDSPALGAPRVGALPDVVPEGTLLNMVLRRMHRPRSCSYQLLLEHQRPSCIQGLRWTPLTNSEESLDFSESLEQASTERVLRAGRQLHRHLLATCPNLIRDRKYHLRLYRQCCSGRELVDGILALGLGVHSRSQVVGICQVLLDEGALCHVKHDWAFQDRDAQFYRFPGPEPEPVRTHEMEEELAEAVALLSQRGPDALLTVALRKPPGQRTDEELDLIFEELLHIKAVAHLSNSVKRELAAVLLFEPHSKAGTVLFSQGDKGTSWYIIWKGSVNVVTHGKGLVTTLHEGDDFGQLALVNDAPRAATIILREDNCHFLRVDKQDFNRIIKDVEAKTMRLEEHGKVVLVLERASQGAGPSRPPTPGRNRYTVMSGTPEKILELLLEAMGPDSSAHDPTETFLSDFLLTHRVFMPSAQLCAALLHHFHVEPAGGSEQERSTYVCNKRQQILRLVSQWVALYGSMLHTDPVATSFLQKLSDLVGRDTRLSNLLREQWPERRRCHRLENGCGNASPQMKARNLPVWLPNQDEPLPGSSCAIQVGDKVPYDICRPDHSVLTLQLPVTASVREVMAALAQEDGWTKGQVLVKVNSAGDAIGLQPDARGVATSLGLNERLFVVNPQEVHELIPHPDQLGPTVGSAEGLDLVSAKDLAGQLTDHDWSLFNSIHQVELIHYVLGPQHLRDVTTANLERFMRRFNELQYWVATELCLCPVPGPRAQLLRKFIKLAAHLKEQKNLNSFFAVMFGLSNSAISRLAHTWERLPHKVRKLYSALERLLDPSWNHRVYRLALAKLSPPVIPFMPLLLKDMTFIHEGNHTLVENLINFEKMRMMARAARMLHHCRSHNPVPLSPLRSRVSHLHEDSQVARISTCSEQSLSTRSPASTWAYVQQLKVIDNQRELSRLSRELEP
Chain of Rap guanine nucleotide exchange factor 4 (Homo sapiens) (Q8WZA2 whole entry, looked up): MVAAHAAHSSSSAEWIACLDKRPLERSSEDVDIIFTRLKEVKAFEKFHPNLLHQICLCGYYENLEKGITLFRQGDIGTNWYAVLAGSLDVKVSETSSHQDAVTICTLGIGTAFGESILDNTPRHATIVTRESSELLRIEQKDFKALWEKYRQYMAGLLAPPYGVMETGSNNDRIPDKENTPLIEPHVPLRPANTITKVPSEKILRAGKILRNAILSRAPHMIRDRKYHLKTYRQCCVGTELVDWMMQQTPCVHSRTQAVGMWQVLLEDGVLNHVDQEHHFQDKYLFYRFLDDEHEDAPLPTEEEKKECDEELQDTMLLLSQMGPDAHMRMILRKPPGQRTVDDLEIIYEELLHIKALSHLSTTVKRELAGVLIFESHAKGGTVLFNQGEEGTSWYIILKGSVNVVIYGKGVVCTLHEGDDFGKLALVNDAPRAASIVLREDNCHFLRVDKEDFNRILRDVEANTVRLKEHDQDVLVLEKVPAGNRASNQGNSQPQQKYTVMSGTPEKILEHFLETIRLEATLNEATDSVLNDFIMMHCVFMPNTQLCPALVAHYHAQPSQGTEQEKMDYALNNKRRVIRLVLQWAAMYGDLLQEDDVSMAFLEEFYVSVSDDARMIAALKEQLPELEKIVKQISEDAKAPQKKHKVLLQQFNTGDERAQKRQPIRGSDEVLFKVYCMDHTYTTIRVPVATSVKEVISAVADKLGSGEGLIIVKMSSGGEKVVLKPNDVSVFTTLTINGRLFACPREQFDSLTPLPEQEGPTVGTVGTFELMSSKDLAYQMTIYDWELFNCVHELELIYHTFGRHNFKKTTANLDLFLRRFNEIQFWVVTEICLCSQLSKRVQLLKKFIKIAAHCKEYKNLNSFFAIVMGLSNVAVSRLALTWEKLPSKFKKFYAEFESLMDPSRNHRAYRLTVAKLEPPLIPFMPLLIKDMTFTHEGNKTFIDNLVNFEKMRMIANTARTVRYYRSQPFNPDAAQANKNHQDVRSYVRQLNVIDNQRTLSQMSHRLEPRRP
Chain of Glucocorticoid receptor (Homo sapiens) (P04150 whole entry, looked up, the tested form may be a part): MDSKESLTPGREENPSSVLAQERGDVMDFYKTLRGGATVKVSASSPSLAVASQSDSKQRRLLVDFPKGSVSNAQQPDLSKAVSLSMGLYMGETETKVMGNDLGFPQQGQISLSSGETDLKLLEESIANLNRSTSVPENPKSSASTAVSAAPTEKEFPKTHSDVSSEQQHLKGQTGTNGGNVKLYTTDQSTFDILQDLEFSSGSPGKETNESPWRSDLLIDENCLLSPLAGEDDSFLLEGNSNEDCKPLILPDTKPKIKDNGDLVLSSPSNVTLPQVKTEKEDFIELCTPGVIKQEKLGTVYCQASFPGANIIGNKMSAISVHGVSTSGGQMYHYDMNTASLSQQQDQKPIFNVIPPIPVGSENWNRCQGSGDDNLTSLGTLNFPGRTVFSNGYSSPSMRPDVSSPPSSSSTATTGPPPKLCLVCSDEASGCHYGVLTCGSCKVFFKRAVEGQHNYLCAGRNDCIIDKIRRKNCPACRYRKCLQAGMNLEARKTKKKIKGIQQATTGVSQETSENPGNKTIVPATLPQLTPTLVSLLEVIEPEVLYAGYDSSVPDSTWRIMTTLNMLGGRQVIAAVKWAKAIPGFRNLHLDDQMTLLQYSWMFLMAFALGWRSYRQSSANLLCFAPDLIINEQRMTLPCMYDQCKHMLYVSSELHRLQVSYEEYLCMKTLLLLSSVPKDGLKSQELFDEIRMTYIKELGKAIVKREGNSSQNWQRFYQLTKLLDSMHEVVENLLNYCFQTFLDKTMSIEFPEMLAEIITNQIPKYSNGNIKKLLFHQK
Chain of Ubiquitin carboxyl-terminal hydrolase 1 (Homo sapiens) (O94782 whole entry, looked up): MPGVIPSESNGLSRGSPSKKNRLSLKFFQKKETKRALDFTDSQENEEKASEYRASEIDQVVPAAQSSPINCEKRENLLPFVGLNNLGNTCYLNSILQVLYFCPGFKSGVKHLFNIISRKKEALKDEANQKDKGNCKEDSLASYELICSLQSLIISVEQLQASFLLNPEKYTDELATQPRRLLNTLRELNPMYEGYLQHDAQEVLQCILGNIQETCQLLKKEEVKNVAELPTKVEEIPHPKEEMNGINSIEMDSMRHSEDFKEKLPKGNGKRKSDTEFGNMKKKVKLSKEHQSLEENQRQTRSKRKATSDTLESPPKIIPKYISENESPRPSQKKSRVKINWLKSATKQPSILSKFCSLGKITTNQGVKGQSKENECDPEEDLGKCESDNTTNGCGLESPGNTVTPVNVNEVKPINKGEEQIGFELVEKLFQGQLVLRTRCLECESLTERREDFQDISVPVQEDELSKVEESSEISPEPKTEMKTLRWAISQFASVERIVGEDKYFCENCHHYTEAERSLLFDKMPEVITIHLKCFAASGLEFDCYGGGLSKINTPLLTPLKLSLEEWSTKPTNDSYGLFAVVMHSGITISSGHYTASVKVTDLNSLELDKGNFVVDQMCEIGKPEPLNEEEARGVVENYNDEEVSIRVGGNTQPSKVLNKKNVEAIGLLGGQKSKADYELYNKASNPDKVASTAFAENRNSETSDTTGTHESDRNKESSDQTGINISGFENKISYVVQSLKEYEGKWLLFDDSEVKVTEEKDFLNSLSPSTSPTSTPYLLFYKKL
Chain of Cytochrome P450 1A2 (Homo sapiens) (P05177 whole entry, looked up): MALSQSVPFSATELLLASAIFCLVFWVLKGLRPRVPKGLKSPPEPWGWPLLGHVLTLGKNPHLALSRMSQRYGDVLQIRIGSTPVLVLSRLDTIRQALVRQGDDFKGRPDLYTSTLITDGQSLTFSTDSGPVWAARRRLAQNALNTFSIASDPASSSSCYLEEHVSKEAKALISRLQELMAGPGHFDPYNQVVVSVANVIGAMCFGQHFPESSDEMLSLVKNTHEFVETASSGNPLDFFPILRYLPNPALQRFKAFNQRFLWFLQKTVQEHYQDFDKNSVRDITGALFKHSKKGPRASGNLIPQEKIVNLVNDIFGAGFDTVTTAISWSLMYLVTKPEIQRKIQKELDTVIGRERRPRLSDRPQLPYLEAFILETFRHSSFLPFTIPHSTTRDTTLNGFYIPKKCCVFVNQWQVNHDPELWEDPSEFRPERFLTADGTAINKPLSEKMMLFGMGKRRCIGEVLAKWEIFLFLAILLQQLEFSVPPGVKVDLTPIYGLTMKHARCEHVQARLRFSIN
Chain of Lysosomal acid glucosylceramidase (Homo sapiens) (P04062 whole entry, looked up): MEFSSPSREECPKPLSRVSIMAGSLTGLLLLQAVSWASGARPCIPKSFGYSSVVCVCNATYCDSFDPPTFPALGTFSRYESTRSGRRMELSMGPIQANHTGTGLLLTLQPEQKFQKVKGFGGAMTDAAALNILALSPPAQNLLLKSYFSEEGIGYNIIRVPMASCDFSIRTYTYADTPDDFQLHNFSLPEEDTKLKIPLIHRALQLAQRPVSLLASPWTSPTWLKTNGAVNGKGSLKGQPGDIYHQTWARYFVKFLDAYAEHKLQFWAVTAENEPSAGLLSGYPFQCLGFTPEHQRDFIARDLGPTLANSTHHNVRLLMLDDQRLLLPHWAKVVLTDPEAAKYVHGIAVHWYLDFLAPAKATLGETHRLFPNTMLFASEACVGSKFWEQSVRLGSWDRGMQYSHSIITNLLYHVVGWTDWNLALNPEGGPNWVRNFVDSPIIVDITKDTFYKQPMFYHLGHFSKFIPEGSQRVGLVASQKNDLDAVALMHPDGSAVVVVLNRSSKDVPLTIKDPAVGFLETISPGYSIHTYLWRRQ

For the molecule `COCCn1c(=O)c(-c2cccc(C#N)c2)nc2cnc(N3CCN(C)CC3)nc21`, the Potency in [1] is > 11.4 µM (inactive); in assay [3] it was 15.8 µM (active); in [6], > 9.22 µM (inactive); in assay [7], > 46 µM (inactive). Moreover, the values for the activity change, negative = inhibition in assay [2], in assay [4] and in assay [10] were -14.7% (inactive), 0.13% (inactive) and 6.64% (inactive), respectively. Also, the activity, negative = inhibition in assay [5] was -4.72% (inactive). The Potency result in assay [8], in assay [9], in assay [11] and in assay [12] was “inactive” in each case. For the same molecule, the max response in assay [10] (setting [20]) amounted to 18.2%; in assay [10] (setting [21]), 22.5%.

`CC#C[C@]1(O)CC[C@H]2C3CCC4=CC(=O)CCC4=C3[C@@H](c3ccc(N(C)C)cc3)C[C@@]21C` (stereo partly specified): the activity change, negative = inhibition in assay [10] is 0.852% (inactive). The max response was -13.1% in assay [10] (setting [20]) and -13.3% in [10] (setting [21]).

Consider `CC1(C)[C@@H](O)CC[C@]2(C)C3C(=O)C=C4C5C[C@@](C)(C(=O)O)CC[C@]5(C)CC[C@@]4(C)[C@]3(C)CC[C@@H]12` (stereo partly specified), for which the Potency result in [13], in assay [14] and in assay [15] was “inactive” in each case. Further, in assay [10], the activity change, negative = inhibition was 2.84% (inactive). In addition, the max response in assay [10] (setting [20]) was found to be 8.09%; in [10] (setting [21]) it was 11.1%. Moreover, the Potency in assay [16] was 5.55 µM (active).

As to `CN1CCc2c(cc(O)c(O)c2Cl)C(c2cccc(Cl)c2)C1` (stereo unspecified), in [10], the activity change, negative = inhibition was -5.99% (inactive). Also, the max response in assay [10] (setting [20]) came to 26.1%; in assay [10] (setting [21]), 9.27%.

In the case of `Nc1c2ccccc2nc2ccccc12` (tested in a mixture with another compound), the Potency result in [13], in [17], in assay [12], in assay [14] and in [15] was “inactive” throughout. Also, in assay [18], the outcome was inactive. In [10], the activity change, negative = inhibition was -15.1% (inactive). Besides, the max response in [10] (setting [20]) was -8%; in [10] (setting [21]), -17.5%.

`CC(=O)OC1c2c(ccc3ccc(=O)oc23)OC(C)(C)C1OC(=O)CC(C)C` (stereo unspecified): the Potency is 20 µM (active) in assay [19], 25.1 µM (active) in assay [10] and 44.1 µM (active) in assay [16]. The Potency entry in assay [13], in [17], in [14] and in assay [15] was “inactive” each time. Besides, the outcome in assay [18] was inactive. Besides, the max response in [10] (setting [20]) is -23.2%; in assay [10] (setting [21]), -91.6%.
